VACV Venus inh – inhibitors of vaccinia virus (Venus reporter). Vaccinia virus Venus reporter expression, fluorescence. Potency, µM (doses to about 36.5 µM), usual class: inhibitors. 330,000 tested, 0.46% active. AID 720580; calls by dose curve; tested in A549 cells; also: nearly all actives have a fitted effect of over 30% in size
AmpC inh detg – AmpC beta-lactamase inhibition with detergent present | Potency, µM (series often up to 114 µM), hits mostly inhibitors | 370,000 tested, 0.041% active | P00811 | AID 485294 | AmpC hydrolysis of nitrocefin, absorbance 480 nm, 0.01% Triton; also: nearly all actives have a fitted effect of over 25% in size
Target sequence (P00811 whole entry, looked up): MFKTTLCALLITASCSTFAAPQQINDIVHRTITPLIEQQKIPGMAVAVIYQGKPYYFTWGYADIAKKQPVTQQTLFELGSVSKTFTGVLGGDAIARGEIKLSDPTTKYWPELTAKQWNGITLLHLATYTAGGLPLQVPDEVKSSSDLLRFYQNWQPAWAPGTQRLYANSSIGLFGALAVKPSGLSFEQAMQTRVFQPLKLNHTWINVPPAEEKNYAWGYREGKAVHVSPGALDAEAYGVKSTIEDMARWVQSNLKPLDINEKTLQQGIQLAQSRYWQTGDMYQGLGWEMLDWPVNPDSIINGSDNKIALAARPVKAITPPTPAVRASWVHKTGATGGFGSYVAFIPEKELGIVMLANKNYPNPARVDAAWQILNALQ
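AmpC (5.3 nM in the dispensed reagent) in 20 mM phosphate pH 7.0 with 0.01% (detergent screen) or 0.0001% Triton X-100 was preincubated with compounds for 15 min at room temperature. Nitrocefin was then added from an 800 uM solution, and hydrolysis was followed at 480 nm.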
SARS PLpro yeast-1 – inhibitors of SARS-CoV papain-like protease in yeast; S. cerevisiae expressing SARS-CoV PLpro, growth rescue; 330,000 tested, 0.19% active; Potency, µM (titrated, usually from 32.9 µM), actives largely listed as activators; AID 485353; calls by dose curve; also: nearly all actives have a fitted effect of over 55% in size
AmpC no deterg – blocks E. coli AmpC beta-lactamase in detergent-free assay; P00811; AmpC nitrocefin hydrolysis, absorbance 480 nm, 0.0001% Triton; Potency, µM (top dose mostly 57.1 µM), usual class: inhibitors; 330,000 tested, 0.52% active; also: nearly all actives have a fitted effect of over 20% in size
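20 mM phosphate pH 7.0 + 0.01% (detergent screen) or 0.0001% Triton X-100; 5.3 nM AmpC reagent; cpd preinc 15 min RT; nitrocefin (800 uM stock) to start; A480 q20 s × 4 min; Activity was normalised to no-enzyme and no-compound control wells.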
VACV mCherry inh – inhibitors of vaccinia virus infection (mCherry reporter signal); Vaccinia virus mCherry reporter infection, fluorescence; 310,000 tested, 0.63% active; Potency, µM (doses to about 36.5 µM), actives largely listed as inhibitors; calls by dose curve; tested in A549 cells; also: nearly all actives have a fitted effect of over 35% in size
SARS PLpro yeast-2 – Inhibits SARS-CoV PLP in yeast, hit validation; yeast expressing SARS-CoV PLpro, growth phenotype rescue; 1,000 tested, 19% active; shares compounds with SARS PLpro yeast-1; calls only; call rule not given here
Each line names hits and unclear results; the compound was inactive in the other large screens (follow-up assays come after a bar, where shown). In the library only some 1.3% were active in any assay of this set; here they are far more common. Unless noted, calls follow the shape of the dose curve; as a rule, active = well fitted curve in the direction sought with a large enough effect; inconclusive = small, poorly fitted or top-dose-only effect, or another doubt; inactive = no such curve, though single readings can be large; an effect the other way counts as inactive or inconclusive.

Cc1ccc2c(c1)CN(CCC(=O)NCc1cc(C)n(C)n1)CC(C)O2 (configuration not stated)	none (no result: AmpC inh detg, SARS PLpro yeast-1, AmpC no deterg)
Cc1ccc(NC(=O)CCNS(=O)(=O)c2ccc(Br)cc2)cc1S(=O)(=O)N1CCOCC1	AmpC inh detg inconclusive, SARS PLpro yeast-1 inconclusive | SARS PLpro yeast-2 inactive
CC[C@]12c3[nH]c4cc(-c5ccco5)ccc4c3CCN1C(=O)[C@@H](CC(=O)NCC13CC4CC(CC(C4)C1)C3)C[C@@H]2C(=O)N1CCN(C(=O)C2CC2)CC1	VACV Venus inh inconclusive, VACV mCherry inh inconclusive (no result: AmpC inh detg)
O=C(NCc1ccc2[nH]c3c(c2c1)CCCC3)c1ccc(S(=O)(=O)N2CCCC2)cc1	none
CCCCC(=O)NC(c1ccccc1)c1ccc2cccnc2c1O (configuration not stated)	VACV Venus inh inconclusive, SARS PLpro yeast-1 4.5µM, VACV mCherry inh 1.6µM | SARS PLpro yeast-2 inactive
COc1ccc(NCN2C(=O)CCC2=O)cc1	SARS PLpro yeast-1 inconclusive | SARS PLpro yeast-2 inactive
CCNc1nc(NCC)nc(N/N=C/c2ccc(O)c(O)c2)n1	SARS PLpro yeast-1 11µM (no result: VACV Venus inh, VACV mCherry inh) | SARS PLpro yeast-2 inactive
CC12CCC(C(=O)N(CSC(=S)N/N=C\c3ccccc3Cl)C1=O)C2(C)C (configuration not stated)	SARS PLpro yeast-1 inconclusive
CC(C)CC(=O)NC(=S)N1CCN(c2ccc([N+](=O)[O-])cc2Cl)CC1	AmpC inh detg inconclusive, SARS PLpro yeast-1 inconclusive (no result: VACV Venus inh, VACV mCherry inh) | SARS PLpro yeast-2 inactive
Cc1cc(C)c2nc(NNC(=O)c3ccc(S(=O)(=O)N4CCCCC4)cc3)sc2c1	VACV Venus inh inconclusive, SARS PLpro yeast-1 inconclusive, VACV mCherry inh inconclusive
COc1cc(=O)n2c(c1C(=O)NCc1ccco1)CCN(C(=O)c1c(F)ccc(F)c1F)CC2	none (no result: AmpC inh detg, SARS PLpro yeast-1, AmpC no deterg)
CCCCC(=O)NC(c1ccccc1Cl)c1ccc2cccnc2c1O (configuration not stated)	SARS PLpro yeast-1 inconclusive (no result: VACV Venus inh, VACV mCherry inh)
Cc1cc(C)c2c(NC(=O)CCl)nn(C)c2n1	VACV Venus inh inconclusive, SARS PLpro yeast-1 11µM, VACV mCherry inh 4.5µM | SARS PLpro yeast-2 active
CN(C)C(Cc1ccccc1)C(=O)c1ccc(-c2ccccc2)cc1 (configuration not stated)	SARS PLpro yeast-1 3.2µM (no result: VACV Venus inh, VACV mCherry inh) | SARS PLpro yeast-2 inactive
CCN(CC)S(=O)(=O)c1cccc(C(=O)N/N=C/c2ccc(O)c(O)c2O)c1	SARS PLpro yeast-1 5µM, AmpC no deterg 20µM | SARS PLpro yeast-2 active
O=C(/C=C/c1ccc(Cl)c([N+](=O)[O-])c1)Nc1cccc(NC(=O)c2ccco2)c1	none (no result: VACV Venus inh, VACV mCherry inh)
CCSc1ccccc1C(=O)N1CCN(c2ccccc2F)CC1	SARS PLpro yeast-1 inconclusive (no result: VACV Venus inh, VACV mCherry inh) | SARS PLpro yeast-2 inactive
Nc1ncn(C2O[C@H](CO)[C@@H](O)[C@H]2O)c(=O)n1 (some centres not stated)	AmpC inh detg inconclusive (no result: VACV Venus inh, SARS PLpro yeast-1, VACV mCherry inh)
CCc1nccn1CCC(=O)N1CCCC(Nc2ccc(C(C)C)cc2)C1 (configuration not stated)	none (no result: SARS PLpro yeast-1) | SARS PLpro yeast-2 inactive
O=C(c1ccc(-n2c(SCc3cccc(F)c3)nc3ccccc3c2=O)cc1)N1CCOCC1	SARS PLpro yeast-1 3.2µM | SARS PLpro yeast-2 active
Cc1sc2nc(CN(C(=O)NC3CCCCC3)C3CCCC3)[nH]c(=O)c2c1C	SARS PLpro yeast-1 3.5µM (no result: VACV Venus inh, VACV mCherry inh) | SARS PLpro yeast-2 inconclusive
CN1C(=O)/C(=C2/C=CC=CN2C)OC1=S	SARS PLpro yeast-1 inconclusive (no result: VACV Venus inh, VACV mCherry inh) | SARS PLpro yeast-2 inconclusive
CCC(=O)NC(c1ccc(OC)cc1)c1cc(Cl)c2cccnc2c1O (configuration not stated)	VACV Venus inh inconclusive, VACV mCherry inh inconclusive
CCC(=O)Nc1cccc(-c2cnc3ccccc3n2)c1	none (no result: VACV Venus inh, VACV mCherry inh)
CCN(CC)CCN(C)C(=O)c1ccc(-c2ccccc2)nc1N(C)C	none (no result: AmpC inh detg, SARS PLpro yeast-1, AmpC no deterg)
COc1cccc(OC)c1C(=O)NC(=S)NNC(=O)[C@H]1C[C@@H]1c1ccccc1	none (no result: VACV Venus inh, VACV mCherry inh)
CCN(CC)C(=O)c1cccc(NC(=O)C2=COCCO2)c1	SARS PLpro yeast-1 2.2µM (no result: VACV Venus inh, VACV mCherry inh) | SARS PLpro yeast-2 inactive
COC(=O)Nc1ccc(S(=O)(=O)Nc2ccc(O)cc2)cc1	SARS PLpro yeast-1 inconclusive | SARS PLpro yeast-2 inactive
CCOc1ccc(NC(=O)NC2CCOC(C)(C)C2)cc1 (configuration not stated)	SARS PLpro yeast-1 inconclusive (no result: VACV mCherry inh) | SARS PLpro yeast-2 inactive
CCC(COC)NC(=O)c1cnn(-c2ncc3c(n2)-c2ccccc2CC3)c1C (configuration not stated)	none (no result: AmpC inh detg, SARS PLpro yeast-1, AmpC no deterg)
Cc1cc(N(C)C)c(C)cc1/C=C/c1ccnc2ccccc12	none (no result: AmpC inh detg, SARS PLpro yeast-1, AmpC no deterg)
CCN(CC)S(=O)(=O)c1cc(NC(=O)C2=COCCO2)ccc1Cl	none
CCCCCCO	SARS PLpro yeast-1 11µM | SARS PLpro yeast-2 inactive
COc1ccc(CN2CCCN(CC(=O)Nc3ccc(Br)cc3F)S2(=O)=O)cc1	none (no result: SARS PLpro yeast-1, AmpC no deterg)
Cc1cnc(-n2ncc(C(=O)N(C)Cc3cccc4ncccc34)c2C(C)C)nc1-c1ccc(F)cc1	none (no result: AmpC inh detg, SARS PLpro yeast-1, AmpC no deterg)
CC[C@@H](C)[C@H](CNC)NC[C@@H](Cc1cccc2ccccc12)NCCc1cccc(C(F)(F)F)c1	VACV Venus inh inconclusive, VACV mCherry inh inconclusive
CCN(CC)S(=O)(=O)c1cccc(C(=O)N/N=C(\C)c2ccc(O)cc2O)c1	VACV Venus inh inconclusive, SARS PLpro yeast-1 3.5µM, VACV mCherry inh inconclusive | SARS PLpro yeast-2 inactive
O=C(NCCc1ccccn1)c1cnn(-c2ncc3c(n2)-c2ccccc2CC3)c1C1CC1	none (no result: AmpC inh detg, SARS PLpro yeast-1, AmpC no deterg)
C=CCn1c(SCC(=O)Nc2cc(C)ccc2OC)nnc1-c1ccco1	AmpC inh detg inconclusive, SARS PLpro yeast-1 inconclusive (no result: VACV Venus inh, VACV mCherry inh) | SARS PLpro yeast-2 inactive
Cc1[nH]n(-c2cccc3ccccc23)c(=O)c1/C=N/NC(=O)c1cccc([N+](=O)[O-])c1	SARS PLpro yeast-1 inconclusive, AmpC no deterg inconclusive | SARS PLpro yeast-2 active
CCC(=O)NC(c1ccccc1OC)c1ccc2cccnc2c1O (configuration not stated)	VACV Venus inh inconclusive, AmpC inh detg inconclusive, SARS PLpro yeast-1 inconclusive, VACV mCherry inh inconclusive | SARS PLpro yeast-2 active
CC(=O)Nc1cccc(-c2nnc(-c3ccccc3)o2)c1	AmpC inh detg inconclusive, SARS PLpro yeast-1 inconclusive | SARS PLpro yeast-2 inconclusive
CC(C)(C)c1ccc(S(=O)(=O)NCc2ccc3c(c2)CCN3C(=O)c2ccccc2)cc1	none (no result: SARS PLpro yeast-1, AmpC no deterg)
